The test system of this assay is Fibrinogen (Alexa647-labelled). The assay is described as follows: Alexa647-fibrinogen binding to printed small molecules – biochemical, small-molecule microarray, 635/667 nm fluorescence, artefact control for SMM control-protein annotation, profiling panel (AID 1131).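 Further: z-score merges 667 nm fluorescence with per-spot signal-to-noise over triplicate slides.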 The conditions noted are these: fibrinogen-A647 binding fluorescence, higher = more signal.
In turn, `O=C(O)C1=CC[C@H]2C(=O)N(c3ccccc3)C(=O)[C@@H]12` showed a composite z-score of 0.272.
To `CCc1cccc(NC(=O)O[C@H]2[C@H](OC(=O)Nc3ccccc3-c3ccccc3)[C@H](OC(=O)Nc3ccccc3-c3ccccc3)[C@@H](OC)O[C@@H]2CO)c1` belongs 1.01.
`C=C(COC)/C(=C/C[C@@H](OC(C)=O)c1cccc(OCCO)c1)c1cnc2ccccc2c1` showed a composite z-score of -0.657.
In turn, `Cc1ccc(S[C@]2(C(=O)NCc3ccccc3)CC(=O)N(Cc3ccccc3C(F)(F)F)[C@@H]2c2ccc(CO)cc2I)cc1` returned a composite z-score of -0.201.
In turn, `COCCOC(=O)N1C(=O)[C@@]2(c3cc(C#CC4(O)CCCCCC4)ccc31)[C@H](C(N)=O)[C@H]1C(=O)O[C@H](c3ccccc3)[C@H](c3ccccc3)N1[C@@H]2c1ccc(OCCO)cc1` came in with a composite z-score of 0.95.
On to `COc1c(C)cc(-c2cc3c(c(CCc4ccccc4)n2)[Si](C(C)C)(C(C)C)O[C@H]3c2ccccc2)cc1C`, for which the composite z-score is -0.543.
In the case of `COC(=O)[C@@]1(Cc2ccc(F)cc2)[C@H]2c3cc(C(=O)N(C)C)n(Cc4cccc5ccccc45)c3C[C@H]2CN1C(=O)c1ccccc1`, the composite z-score stood at 0.338.
For `CC(C)C[C@@H]1NC(=O)[C@@H]2C[C@H](C(=O)NCCCCCNC(=O)CS)[C@H](c3ccc(O)cc3)N2C1=O`, the composite z-score is 0.0178.
With `C=C[C@@H](CO)NS(=O)(=O)c1ccc(Br)cc1`, the composite z-score was -0.387.
In turn, `COC(=O)[C@@]1(Cc2ccc(F)cc2)[C@H]2c3cc(C(=O)N(C)C)n(CCF)c3C[C@H]2CN1C(=O)c1ccccc1` registered a composite z-score of 0.911.
To `COC(=O)[C@@]1(Cc2ccccc2)[C@H]2c3cc(C(=O)N(C)C)n(Cc4nc5ccccc5[nH]4)c3C[C@H]2CN1C(=O)c1ccccc1` belongs 1.03.

These data come from PubChem BioAssay.
